Drawing on PubChem BioAssay AID1626 (SRMLSC, 2009), this text covers inhibition for 92 compounds.

The campaign covered roughly 220,000 compounds. About 2,000 (0.91%) were called active. About 2% were inconclusive and are not listed. Cut-off read from the data, not from the text of the source: inconclusive = inhibition above about 80% without an active follow-up result; inactive = below that; test concentration not stated here. Only a sample is shown. Results with a measured potency or affinity are listed apart.

The experiment in a line: M. tuberculosis H37Rv growth inhibitors, H37Rv strain (AID 1626).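 Note: bacteria incubated seven days before Alamar blue readout; 0% = bacteria only wells and 100% = bacteria with antibiotic wells.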 The note with it: stronger effect = higher value, concentration not given here.
As a reminder, the inhibition is the relative decrease from the control value, in per cent. Regarding `CC(C)c1cc(C(=O)O)c2ccccc2n1`, the inhibition is -2.96% (inactive).
Turning to `COc1ccc(-n2c(-c3ccc(Br)cc3)c[n+]3c2CCC3)cc1`, the inhibition was 2.38% (inactive).
On to `Brc1ccc(-c2cn3c(n2)CCc2ccc4cccnc4c2-3)cc1`, for which the inhibition was -2.02% (inactive).
With `COc1cc(/C=N/NC(=O)COc2cc(C)cc(C)c2)ccc1OS(=O)(=O)c1ccc(C)cc1` the figure was 10.7% (inactive); with `COc1ccc(CC(=O)Nc2ccc3c(c2)CCC3)cc1`, 9.72% (inactive); with `COc1cccc(NC(=O)COc2ccc3c(c2)CCC3)c1`, 74.3% (inactive).
In the case of `CC(=O)Nc1ccc(NC(=O)COc2ccc3c(c2)CCC3)cc1`, the inhibition was 10.5% (inactive).
With `CCc1ccc(CN(C)CC(=O)Nc2ccc3c(c2)CCC3)cc1`, the inhibition was 48% (inactive).
In the case of `Cc1cc(C(=O)Cn2nc(C(=O)O)c3ccccc3c2=O)c(C)n1CCc1ccc(F)cc1`, the inhibition was 3.54% (inactive).
With `CC(C)OCCCNC(=O)Nc1cccc2ccccc12` the figure was -3.82% (inactive); with `CCOC(=O)c1c(NC(=O)COc2cccc3c2CCN(C)C3=O)sc2c1CCC2`, 31.8% (inactive); with `C/C(N)=C(/C#N)C(=O)COC(=O)c1ccccc1Oc1ccccc1`, -2.05% (inactive).
The figure for `O=C(Nc1ccc(N2CCN(C(=O)c3ccccc3)CC2)cc1)c1ccc(Br)o1` is 19.7% (inactive); for `O=C(Nc1ccc(N2CCN(C(=O)c3ccc(Cl)cc3)CC2)cc1)c1ccc2c(c1)OCCO2` it is -4.15% (inactive); for `O=C(Nc1ccc(N2CCN(C(=O)c3ccco3)CC2)cc1)c1ccco1` it is -0.76% (inactive).
With `O=C(Nc1ccc(N2CCN(C(=O)c3ccc(Cl)cc3)CC2)cc1)c1cc2ccccc2o1` the figure was -12.4% (inactive); with `O=C(Nc1ccc(N2CCN(C(=O)c3ccco3)CC2)cc1)c1ccccc1`, 7.16% (inactive).
In the case of `O=C(Nc1ccc(N2CCN(C(=O)c3ccccc3)CC2)cc1)c1cc2ccccc2o1`, the inhibition is 9.58% (inactive).
With `Cc1ccc(-c2nn(-c3ccccc3)cc2/C=C/C(=O)OCC(=O)NC2CC2)o1` the figure was 6.54% (inactive); with `Cc1cc(C)n(-c2ccc(C(=O)Nc3cccnc3Cl)cc2)n1`, -2.86% (inactive).
With `CS(=O)(=O)N1CCc2cc(NC(=O)c3ccc(Cl)cc3Cl)ccc21` the figure was -3.19% (inactive); with `COc1ccc(/C=N/NC(=O)C2C3CCCCC32)cc1OC` (configuration not stated), 1.66% (inactive).
Take `CCOc1ccc(Br)cc1S(=O)(=O)Nc1ccc(C(=O)Nc2ccc(C)cc2)cc1`: the inhibition was 1.51% (inactive).
In the case of `CN1C(C(=O)NCC2CC2)CC2Cn3c(nc4cc5ccccc5cc43)C21` (configuration not stated), the inhibition was -9.29% (inactive).
The figure for `COc1ccccc1NC(C#N)c1ccccc1OCc1ccccc1` (configuration not stated) is 5.14% (inactive).
With `N#CC(Nc1ccccc1)c1ccccc1OCc1ccccc1` (configuration not stated) the figure was 5.52% (inactive).
For `CC(=O)n1c2ccccc2c2c1c1ccccc1n2C`, the inhibition was 6.42% (inactive).
The figure for `CC(C)OC(=O)CC1C(=O)NCCN1C(=S)NC(=O)c1ccccc1` (configuration not stated) is 3.87% (inactive); for `Cc1ccc(C)n1-c1ccc(N2CCOCC2)c(Br)c1` it is 4.43% (inactive).
The figure for `COC(=O)c1ccc(C(=O)OC)c(NC(=O)CN2CCN(c3ccccc3OC)CC2)c1` is 72.2% (inactive); for `COC(=O)c1ccc(C(=O)OC)c(NC(=O)CN2CCN(c3ccc(OC)cc3)CC2)c1` it is 13.8% (inactive); for `O=C1OCc2cc(N=Nc3c(O)[nH]c(=O)[nH]c3=O)ccc21` it is -9.19% (inactive).
Turning to `COc1c(/C=N/NS(=O)(=O)c2ccc(C)cc2)c(CCN(C)C(C)=O)cc2c1OCO2`, the inhibition was -0.76% (inactive).
The figure for `CCn1c(SCC(=O)c2cccs2)nnc1-c1ccco1` is -18.1% (inactive); for `Cc1cccc(Nc2nc(N)c([N+](=O)[O-])c(NCc3ccco3)n2)c1` it is 22.5% (inactive); for `Nc1nc(Nc2ccc(Cl)cc2)nc(NCc2ccco2)c1[N+](=O)[O-]` it is 18.8% (inactive).
With `Cc1nn(C)c2c(=O)c(=O)c2n(C)[nH]1` the figure was -3.16% (inactive); with `CC(C)CCNC(=O)c1onc(CSc2ccccc2)c1C(=O)NCCC(C)C`, 19% (inactive); with `CCn1c(COc2ccc(C)cc2)nnc1SCC(=O)NNC(=O)c1ccc(OC)cc1`, 4.68% (inactive).
`S=c1[nH]nc(-c2cccnc2)n1/N=C/c1ccccc1`: the inhibition is -12.5% (inactive).
For the compound `CCN1CCN(Cc2ccc(NC(=O)c3cc(NC(=O)c4nccnc4N)cc(OC)c3)cc2C(F)(F)F)CC1`, the inhibition is 6.4% (inactive).
The figure for `CCN1CCN(Cc2ccc(NC(=O)c3ccc(C)c(NC(=O)c4ccc5n[nH]nc5c4)c3)cc2C(F)(F)F)CC1` is -11% (inactive); for `CCN1CCN(Cc2ccc(NC(=O)c3cc(NC(=O)c4ccc5n[nH]nc5c4)cc(OC)c3)cc2C(F)(F)F)CC1` it is -1.88% (inactive).
Consider `CCN1CCN(Cc2ccc(NC(=O)c3ccc(C)c(NC(=O)c4ccnnc4)c3)cc2C(F)(F)F)CC1`, for which the inhibition is -3.04% (inactive).
Consider `CCN1CCN(Cc2ccc(NC(=O)c3cc(NC(=O)N4CCNC4=O)cc(OC)c3)cc2C(F)(F)F)CC1`, for which the inhibition was -1.27% (inactive).
On to `CCN1CCN(Cc2ccc(NC(=O)c3cc(NC(=O)c4ccno4)cc(OC)c3)cc2C(F)(F)F)CC1`, for which the inhibition was 14.6% (inactive).
As for `Cc1cc(C)cc(NC(=O)CN2C(=O)NC(C)(c3ccccc3)C2=O)c1` (configuration not stated), the inhibition was 1.34% (inactive).
`COc1ccc(-c2nn(-c3ccccc3)cc2/C=C2/SC(=S)N(Cc3ccco3)C2=O)c(C)c1`: the inhibition is -0.21% (inactive).
The figure for `Cc1sc(NC(=O)c2ccccc2F)c(CN2CCCCC2)c1C` is 7.51% (inactive); for `CCOc1ncccc1C(=O)OCC(=O)c1ccccc1` it is -3.62% (inactive).
Consider `COc1ccc(CNC(=O)COC(=O)C2=COCCO2)cc1`, for which the inhibition is 46.3% (inactive).
With `CCN(CC(=O)Nc1ccc(NC(C)=O)cc1)CC(=O)Nc1ccccc1C(=O)c1ccccc1` the figure was 2.54% (inactive); with `CC(=O)c1ccn(S(=O)(=O)c2ccccc2)c1`, 4.75% (inactive).
With `CC1(C)Cc2c(cnn2-c2ccccc2)-c2c1c1ccccc1n2CC(O)CCl` (configuration not stated) the figure was 2.97% (inactive).
The figure for `CC1(C)Cc2c(cnn2-c2ccccc2)-c2c1c1ccccc1n2CC(O)CBr` (configuration not stated) is 8.54% (inactive).
As to `O=C(Nc1ccc(Cl)cn1)c1ccc(-c2ccc(Cl)c(Cl)c2)o1`, the inhibition is 9.55% (inactive).
As to `COc1cc2nc(-c3ccccc3)nc(N3CCCC3)c2cc1OC`, the inhibition was 7.03% (inactive).
For the compound `COc1cc2nc(Cl)nc(N3CCCCC3)c2cc1OC`, the inhibition was 1.6% (inactive).
The figure for `O=c1c2ccccc2nc(SCc2ccncc2)n1CC1CCCO1` (configuration not stated) is 4.12% (inactive); for `CSc1ccccc1NC(=O)Nc1ccc(F)c(Cl)c1` it is 1.15% (inactive).
With `O=C(Nc1ccc(F)cc1)Nc1csc2ccccc12`, the inhibition was 57.9% (inactive).
With `O=C(Nc1ccc(F)cc1F)Nc1ccc(F)cc1F`, the inhibition was -3.43% (inactive).
As to `O=C(Nc1ccccc1)Nc1csc2ccccc12`, the inhibition was 14.7% (inactive).
The figure for `CCc1ccc(C2C3=C(CC(C)(C)CC3=O)OC3=C2C(=O)CC(C)(C)C3)cc1` is -1.37% (inactive); for `O=c1[nH]c(/C=C\c2cccnc2)c([N+](=O)[O-])c(=O)[nH]1` it is -10.6% (inactive); for `C/C=C/C(=O)OCC(=O)Nc1nc2ccc(C)cc2s1` it is -7.77% (inactive).
Consider `COc1cccc(C(=O)NNC(=O)C2CC(C)=C(C)CC2C(=O)O)c1` (configuration not stated), for which the inhibition is -6.84% (inactive).
Turning to `O=C(NC1CCSC1=O)c1ccc(Oc2ccc(F)cc2)nc1` (configuration not stated), the inhibition was 0.17% (inactive).
Consider `CCCn1nc2cc(C(=O)NCC34CC5CC(CC(C5)C3)C4)ccc2c1OCC`, for which the inhibition was 5.26% (inactive).
The figure for `COc1ccc(Br)cc1CNC(=O)C1CCN(S(=O)(=O)N2CCCC2)CC1` is -4.95% (inactive).
As for `Cc1cccnc1NCc1ccc(O)c2ncccc12`, the inhibition is -8.13% (inactive).
`Cc1ccccc1NCc1ccc(O)c2ncccc12`: the inhibition was 5.07% (inactive).
Regarding `CCS(=O)(=O)c1ccc(OC)c(N=Nc2ccc(O)c3ncccc23)c1`, the inhibition is 4.79% (inactive).
`Cc1ccc(NCc2ccc(O)c3ncccc23)cc1C`: the inhibition was 9.65% (inactive).
On to `COc1ccccc1N=Nc1[nH]c2ccc(C)cc2c1O`, for which the inhibition is 9.9% (inactive).
The figure for `Cc1ccc(S(=O)(=O)Nc2ccc(O)c3ncccc23)cc1` is -2.86% (inactive).
Take `Oc1ccc(N=Nc2ccc3c(c2)OCCO3)c2ncccc12`: the inhibition was 41% (inactive).
In the case of `CCS(=O)(=O)c1ccc(N=Nc2ccc(O)c3ncccc23)c(OC)c1`, the inhibition was -3.16% (inactive).
With `Cc1ccc(-c2nc(C=Nc3cccc(C)c3)c(O)o2)cc1` the figure was 1.48% (inactive); with `CCn1c(SCC(=O)Nc2cc(C)on2)nnc1-c1c[nH]c2ccccc12`, -1% (inactive).
The figure for `CSc1ccccc1NC(=O)COC(=O)c1ccccc1Cc1ccccc1` is 7.08% (inactive); for `N#CC1=C2N=C(N)c3ccccc3N2C2=C(C(=O)CCC2)C1c1ccc(Cl)cc1` (configuration not stated) it is -9.07% (inactive).
As for `Cc1ccc(C(=O)Nc2ccc(N3CCN(S(C)(=O)=O)CC3)cc2)cc1C`, the inhibition was -8.49% (inactive).
With `C=CCOc1ccc(/C=C2\C(=N)N3N=C(S(=O)(=O)CC)SC3=NC2=O)cc1OC` the figure was -2.08% (inactive); with `O=C(c1ccco1)N1CCN(CCCCN2C(=O)c3ccccc3C2=O)CC1`, -5.13% (inactive); with `CC1CN(C(=O)c2cc(F)c(F)cc2Cl)CC(C)O1` (configuration not stated), -4.24% (inactive).
With `Fc1ccc(C(OCCN2CCCC2)c2ccc(Br)cc2)cc1` (configuration not stated) the figure was 11.1% (inactive).
The figure for `Fc1ccc(C(OCCN2CCCC2)c2ccc(F)cc2)cc1` is 3.27% (inactive); for `c1ccc(C(OCCN2CCNCC2)c2ccccc2)cc1` it is -7.41% (inactive); for `Clc1ccccc1CN1CCN(CCCc2ccccc2)CC1` it is 6.37% (inactive).
For the compound `COc1ccc(C(C)=O)cc1COC(=O)C(CO)NS(=O)(=O)c1ccc(Br)cc1` (configuration not stated), the inhibition was 7.85% (inactive).
With `Cc1ccc(C(=O)N2CCN(c3cc4c(cc3[N+](=O)[O-])n(C)c(=O)n4C)CC2)cc1` the figure was -9.29% (inactive).
